Assay results published in PubChem BioAssay AID1159580 (chemical genetic matrix, 2015).
Hit rate of the full screen: of about 5,500 compounds, about 2,000 (36%) were called active. Not shown: some 18% with an inconclusive outcome. Rule as the data show it: active = normalized growth mostly below about 0.91 (no sharp cut-off); inconclusive = no clear call, values can overlap the other calls; inactive = mostly above about 0.92. This is one part of the list.

Test: chemical genetic growth profiling, strain panel (AID 1159580);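 also: tested at 20 µM; growth read once vehicle control cultures reached saturation at 30 °C; 1 = growth at the plate median or of vehicle wells; lower values mean less growth of the strain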
Details: S. cerevisiae deletion strains, growth OD
[1] = locus YAR019C, strain CDC15, hits give low values
[2] = locus YBL105C, strain PKC1, hits give low values
[3] = locus YBR135W, strain CKS1, hits give low values
[4] = locus YBR136W, strain MEC1, hits give low values
[5] = locus YBR160W, strain CDC28, hits give low values
[6] = locus YDL017W, strain CDC7, hits give low values
[7] = locus YDL028C, strain MPS1, hits give low values
[8] = locus YDL101C, strain DUN1, hits give low values
[9] = locus YDL108W, strain KIN28, hits give low values
[10] = locus YDL132W, strain cdc53, hits give low values
[11] = locus YDL214C, strain PRR2, hits give low values
[12] = locus YDR052C, strain DBF4, hits give low values
[13] = locus YDR054C, strain cdc34, hits give low values
[14] = locus YDR226W, strain ADK1, hits give low values
[15] = locus YDR477W, strain SNF1, hits give low values
[16] = locus YER123W, strain YCK3, hits give low values
[17] = locus YER133W, strain GLC7, hits give low values
[18] = locus YFL009W, strain cdc4, hits give low values
[19] = locus YFL029C, strain CAK1, hits give low values
[20] = locus YFR003C, strain YPI1, hits give low values
[21] = locus YFR019W, strain FAB1, hits give low values
[22] = locus YFR028C, strain CDC14, hits give low values
[23] = locus YGR040W, strain KSS1, hits give low values
[24] = locus YGR052W, strain FMP48, hits give low values
[25] = locus YGR092W, strain DBF2, hits give low values
[26] = locus YHR030C, strain SLT2, hits give low values
[27] = locus YHR079C, strain IRE1, hits give low values
[28] = locus YHR082C, strain KSP1, hits give low values
[29] = locus YHR205W, strain SCH9, hits give low values
[30] = locus YIL147C, strain SLN1, hits give low values
[31] = locus YJL095W, strain BCK1, hits give low values
[32] = locus YJL128C, strain PBS2, hits give low values
[33] = locus YJL157C, strain FAR1, hits give low values
[34] = locus YJR016C, strain ILV3, hits give low values
[35] = locus YJR066W, strain TOR1 (second series), hits give low values
[36] = locus YJR066W, strain TOR1, hits give low values
[37] = locus YKL048C, strain ELM1, hits give low values
[38] = locus YKL067W, strain YNK1, hits give low values
[39] = locus YKL101W, strain HSL1, hits give low values
[40] = locus YKL193C, strain SDS22, hits give low values
[41] = locus YKL203C, strain TOR2, hits give low values
[42] = locus YLR113W, strain HOG1, hits give low values
[43] = locus YLR133W, strain CKI1, hits give low values
[44] = locus YLR403W, strain SFP1, hits give low values
[45] = locus YML070W, strain DAK1, hits give low values
[46] = locus YMR001C, strain CDC5, hits give low values
[47] = locus YMR205C, strain PFK2 (second series), hits give low values
[48] = locus YMR277W, strain FCP1, hits give low values
[49] = locus YNL006W, strain LST8, hits give low values
[50] = locus YNL020C, strain ARK1, hits give low values
[51] = locus YNL161W, strain CBK1, hits give low values
[52] = locus YNL183C, strain NPR1, hits give low values
[53] = locus YNL207W, strain RIO2, hits give low values
[54] = locus YNL222W, strain SSU72, hits give low values
[55] = locus YNL307C, strain MCK1 (second series), hits give low values
[56] = locus YOL078W, strain AVO1, hits give low values
[57] = locus YOL136C, strain PFK27, hits give low values
[58] = locus YOR061W, strain CKA2, hits give low values
[59] = locus YOR119C, strain RIO1, hits give low values
[60] = locus YOR231W, strain MKK1, hits give low values
[61] = locus YOR329C, strain SCD5, hits give low values
[62] = locus YPL031C, strain PHO85, hits give low values
[63] = locus YPL153C, strain RAD53, hits give low values
[64] = locus YPL204W, strain HRR25, hits give low values
[65] = locus YPL209C, strain IPL1, hits give low values
[66] = locus YPR025C, strain CCL1, hits give low values
[67] = locus YPR106W, strain ISR1, hits give low values
[68] = locus YPR111W, strain DBF20, hits give low values
[69] = strain NNK1, hits give low values
[70] = strain TSCII, hits give low values
[71] = locus YAL013W, strain DEP1, hits give low values
[72] = locus YBR229C, strain ROT2, hits give low values
[73] = locus YDR150W, strain NUM1, hits give low values
[74] = locus YEL061C, strain CIN8, hits give low values
[75] = locus YGR078C, strain PAC10, hits give low values
[76] = locus YHR087W, strain rtc3, hits give low values
[77] = locus YJR043C, strain POL32, hits give low values
[78] = locus YJR075W, strain HOC1, hits give low values
[79] = locus YLR039C, strain RIC1, hits give low values
[80] = locus YLR058C, strain SHM2 (second series), hits give low values
[81] = locus YLR085C, strain ARP6, hits give low values
[82] = locus YLR262C, strain YPT6, hits give low values
[83] = locus YML094W, strain GIM5, hits give low values
[84] = locus YMR219W, strain ESC1, hits give low values
[85] = locus YMR263W, strain SAP30, hits give low values
[86] = locus YNL153C, strain GIM3, hits give low values
[87] = locus YNL298W, strain CLA4 (second series), hits give low values
[88] = locus YNL322C, strain KRE1, hits give low values
[89] = locus YNR030W, strain Alg12, hits give low values
[90] = locus YPL055C, strain LGE1, hits give low values
[91] = locus YPL241C, strain CIN2, hits give low values
[92] = locus YPR135W, strain CTF4, hits give low values

Measured: normalized growth

O=C(OCc1ccccc1Br)c1cc([N+](=O)[O-])cc([N+](=O)[O-])c1
inactive: [1] 0.973 | [2] 0.986 | [3] 0.969 | [4] 0.98 | [5] 0.988 | [6] 0.984 | [7] 0.981 | [8] 0.985 | [9] 0.969 | [10] 0.961 | [11] 0.846 | [12] 0.984 | [13] 0.965 | [14] 0.981 | [15] 0.841 | [16] 0.84 | [17] 0.888 | [18] 0.983 | [19] 0.975 | [20] 0.977 | [21] 0.905 | [22] 0.974 | [23] 0.868 | [24] 0.871 | [25] 0.757 | [26] 0.92 | [27] 0.96 | [28] 0.923 | [29] 0.83 | [30] 0.976 | [31] 0.92 | [32] 0.944 | [33] 0.825 | [34] 0.973 | [35] 0.781 | [36] 0.885 | [37] 0.922 | [38] 0.876 | [39] 0.88 | [40] 0.974 | [41] 0.939 | [42] 0.892 | [43] 0.887 | [44] 0.857 | [45] 0.825 | [46] 0.967 | [47] 0.842 | [48] 0.988 | [49] 0.974 | [50] 0.869 | [51] 0.988 | [52] 0.947 | [53] 0.966 | [54] 0.989 | [55] 0.877 | [56] 0.978 | [57] 0.867 | [58] 0.809 | [59] 0.952 | [60] 0.937 | [61] 0.973 | [62] 0.876 | [63] 0.866 | [64] 0.86 | [65] 0.984 | [66] 0.982 | [67] 0.976 | [68] 0.973 | [69] 0.977 | [70] 0.976

NC(=NS(=O)(=O)c1cc(Cl)c(Oc2ccc([N+](=O)[O-])cc2Cl)c(Cl)c1)c1cccnc1
inactive: [71] 1 | [72] 0.993 | [8] 0.976 | [73] 0.948 | [74] 1.01 | [75] 1 | [26] 0.924 | [76] 1.01 | [77] 1 | [78] 0.992 | [79] 1.09 | [80] 1.01 | [81] 1.05 | [82] 1.09 | [83] 1.01 | [84] 0.997 | [85] 0.95 | locus YNL128W, strain TEP1, hits give low values 1.02 | [86] 0.992 | [87] 1.02 | [88] 1.01 | [89] 1.01 | [90] 0.912 | [91] 1.01 | [92] 0.96

CC1CC(=O)Nc2ccccc2N1C(=O)c1ccc([N+](=O)[O-])cc1 (centres undefined)
inactive: [71] 1.01 | [72] 1.01 | locus YCL061C, strain MRC1, hits give low values 1.02 | [8] 1.05 | locus YDL134C, strain PPH21, hits give low values 1.01 | [73] 0.937 | [74] 0.991 | [75] 1.03 | [26] 1.01 | [76] 0.978 | locus YJL187C, strain SWE1, hits give low values 1.01 | [77] 1.02 | [78] 1.01 | [79] 1.03 | [80] 0.998 | [81] 1.03 | [82] 1 | [83] 1.02 | [84] 1.01 | [85] 1.05 | [86] 1.02 | [87] 1.05 | [88] 1 | [89] 1.02 | locus YOL006C, strain TOP1, hits give low values 1.01 | [90] 0.996 | [91] 1.02 | [92] 1.03

N/C(=N/OC(=O)c1ccc([N+](=O)[O-])cc1)c1c(Cl)cccc1Cl
inactive: [1] 0.939 | [2] 0.946 | [3] 0.949 | [4] 0.941 | [5] 0.967 | [6] 0.958 | [7] 0.948 | [8] 0.975 | [9] 0.952 | [10] 0.938 | [11] 0.91 | [12] 0.955 | [13] 0.94 | [14] 0.944 | [15] 0.764 | [16] 0.936 | [17] 0.805 | [18] 0.935 | [19] 0.953 | [20] 0.95 | [21] 0.825 | [22] 0.942 | [23] 0.848 | [24] 0.71 | [27] 0.536 | [28] 0.872 | [30] 0.94 | [32] 0.973 | [33] 0.863 | [34] 0.942 | [36] 0.642 | [37] 1.02 | [38] 0.924 | [39] 0.911 | [40] 0.935 | [41] 0.758 | [43] 0.898 | [44] 0.69 | [45] 0.883 | [46] 0.941 | [47] 0.905 | [48] 0.921 | [49] 0.958 | [50] 0.881 | [51] 0.954 | [52] 0.578 | [53] 0.915 | [54] 0.954 | [56] 0.938 | [57] 0.936 | [58] 0.919 | [59] 0.746 | [61] 0.954 | [62] 0.7 | [63] 0.693 | [64] 0.671 | [65] 0.955 | [66] 0.955 | [67] 0.984 | [68] 0.979 | [69] 0.982 | [70] 0.942
active: [25] 0.465 | [26] 0.268 | [29] 0.449 | [31] 0.418 | [35] 0.598 | [42] 0.661 | [55] 0.613 | [60] 0.57 | locus YPL256C, strain CLN2, hits give low values 0.733
